HCMV antiviral: qHTS Assay for inhibitors of the human cytomegalovirus (HCMV); HFF cells, HCMV-luciferase reporter, 72 h; active compounds read low; activity change, negative = inhibition, % at 57.5 µM; 4.5% of 410,000 active; in the data active = activity change below about -60%; inconclusive = no clear call, values can overlap the other calls; inactive = above about -39%
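After 16 h attachment at 37C, HFF cells received test compound and HCMV-luciferase (1 PFU/cell); reporter luminescence read 72 h later, data normalized against buffer-only and known inhibitor Salinomycin.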
FMDV inh: High Throughput Screening for Foot and Mouth Disease Virus Antivirals; FMDV antiviral cell-based qHTS; Potency, µM (doses to about 57.9 µM), inactives show at the highest dose activity change, negative = inhibition, actives largely listed as inhibitors; 1.2% of 410,000 active; AID 1159524, 2015; calls by dose curve; tested in HEK293T cells; note: read-out not given here; potency is the fitted concentration of half-maximal effect; nearly all actives have a fitted effect of over 45% in size
RE007 growth inh: qHTS Assay for Inhibitors of the HIV-1 protein Vpr | S. pombe RE007 Vpr strain, BacTiter-Glo ATP luminescence, 24 h | Potency, µM (doses to about 92.2 µM), inactives show top-dose activity change, negative = less growth, actives largely listed as inhibitors | 0.21% of 360,000 active | AID 651644, 2012; active = well fitted falling curve with a large enough effect; inconclusive = small, poorly fitted or top-dose-only effect; inactive = no such curve, though single readings can be large or run the other way; note: potency is the fitted concentration of half-maximal effect; nearly all actives have a fitted effect of over 50% in size
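Fission yeast RE007 carrying one integrated HIV-1 vpr copy, seeded at OD 0.01 in PMG+AL medium with 23 nL pinned compound. Grown 24 h at 30 degrees; viability read by BacTiter-Glo luminescence after 5 min.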
Giardia FBPA inh-1: qHTS Assay for Inhibitors of Fructose-1,6-bisphosphate Aldolase from Giardia Lamblia | A8B2U2 | purified Giardia FBPA | Potency, µM (top dose mostly 59.6 µM), for the others: top-dose activity, negative = inhibition, most hits filed as inhibitors | 0.71% of 290,000 active | AID 2451, 2010; note: potency is the fitted concentration of half-maximal effect; nearly all actives have a fitted effect of over 55% in size
Target sequence (A8B2U2 whole entry, looked up): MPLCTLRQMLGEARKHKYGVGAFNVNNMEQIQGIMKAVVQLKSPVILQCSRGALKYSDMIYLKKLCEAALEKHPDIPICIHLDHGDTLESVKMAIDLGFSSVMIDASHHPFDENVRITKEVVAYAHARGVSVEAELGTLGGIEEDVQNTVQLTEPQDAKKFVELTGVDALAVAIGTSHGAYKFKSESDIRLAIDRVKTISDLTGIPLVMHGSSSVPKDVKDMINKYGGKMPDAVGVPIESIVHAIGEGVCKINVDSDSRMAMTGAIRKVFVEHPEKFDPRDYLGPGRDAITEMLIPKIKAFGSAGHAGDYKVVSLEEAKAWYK
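40 nM FBPA preincubated 10 min at RT with compound (up to 57.5 uM final), then substrate plus GAPDH/TPI/NAD/arsenate coupling and diaphorase/resazurin added. Fluorescence read after 20 min at RT, 525/598 nm.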
Sm TGR block: qHTS Assay for the Inhibitors of Schistosoma Mansoni Peroxiredoxins; purified TGR, DTNB reduction, TNB absorbance 405 nm; Potency, µM (titrated, usually from 114 µM), without a hit: at the highest dose activity change, negative = inhibition, most hits filed as inhibitors; 3% of 360,000 active; note: potency is the fitted concentration of half-maximal effect; nearly all actives have a fitted effect of over 60% in size
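First, TGR (20 nM dispensed) and NADPH were mixed with compound. Second, a 15 min room-temperature incubation followed. Third, further NADPH and then DTNB were added to start the reaction. Finally, TNB absorbance was monitored kinetically.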
Tb PYK inh: qHTS of Trypanosoma Brucei Inhibitors; pyruvate kinase (Trypanosoma brucei), Q57TT1; TbPYK enzyme, Kinase-Glo Plus ATP luminescence, 45 min; Potency, µM (series often up to 76.8 µM), for the others: top-dose activity, negative = inhibition, usual class: inhibitors; 0.12% of 410,000 active; AID 624173, 2012; note: potency is the fitted concentration of half-maximal effect; nearly all actives have a fitted effect of over 50% in size
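In this concentration-response screen, enzyme-free wells defined baseline while DMSO plates tracked drift. Each reaction combined TbPYK, substrate, compound and 130 uM ADP for 45 min at room temperature. Kinase-Glo Plus luminescence gave the signal.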
Giardia growth: qHTS Assay for Inhibitors of Fructose-1,6-bisphosphate Aldolase from Giardia Lamblia: Giardia lamblia growth inhibition; Giardia lamblia trophozoite growth inhibition; 5% of 1,500 active; Potency, µM (top dose mostly 57.5 µM), inactives show at the highest dose activity change, negative = inhibition, actives largely listed as inhibitors; shares compounds with Giardia FBPA inh-1;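 note: potency is the fitted concentration of half-maximal effect; trophozoites exposed to compound for 48 h at 37 °C; nearly all actives have a fitted effect of over 70% in size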
Mammal cell tox: qHTS Assay for Inhibitors of Fructose-1,6-bisphosphate Aldolase from Giardia Lamblia: Mammalian cellular toxicity; shares compounds with Giardia FBPA inh-1; mammalian cell viability counter-screen, qHTS; Potency, µM (titrated, usually from 57.5 µM), without a hit: at the highest dose viability change, negative = toxicity, usual class: inhibitors; 4% of 1,500 active; AID 2786, 2010;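 note: Chinese hamster ovary cells used as mammalian cytotoxicity surrogate; viability measured as cellular ATP by luminescence; potency is the fitted concentration of half-maximal effect; compound exposure lasted 48 h before reading; nearly all actives have a fitted effect of over 60% in size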
Giardia FBPA inh-2: qHTS Assay for Inhibitors of Fructose-1,6-bisphosphate Aldolase from Giardia Lamblia: Primary screen confirmation. purified Giardia aldolase enzyme activity, qHTS. Potency, µM (highest dose often 57.5 µM), for the others: at the top dose activity change, negative = inhibition, usual class: inhibitors. shares compounds with Giardia FBPA inh-1. 5% of 1,500 active; note: potency is the fitted concentration of half-maximal effect; nearly all actives have a fitted effect of over 45% in size
Rabbit FBPA inh: qHTS Assay for Inhibitors of Fructose-1,6-bisphosphate Aldolase from Giardia Lamblia: Rabbit FBPA Selectivity; shares compounds with Giardia FBPA inh-1; Rabbit muscle FBPA enzyme inhibition, selectivity counter-screen; Potency, µM (titrated, usually from 57.5 µM), without a hit: top-dose activity, negative = inhibition, usual class: inhibitors; 4% of 1,500 active; AID 2794, 2010; note: potency is the fitted concentration of half-maximal effect; nearly all actives have a fitted effect of over 60% in size
GAPDH counter: qHTS Assay for Inhibitors of Fructose-1,6-bisphosphate Aldolase from Giardia Lamblia: Coupling assay counterscreen confirmation; GAPDH coupling enzyme counterscreen, biochemical, qHTS; 6% of 1,500 active; shares compounds with Giardia FBPA inh-1; AID 2795, 2010; Potency, µM (series often up to 57.5 µM), without a hit: at the highest dose activity change, negative = inhibition, most hits filed as inhibitors; note: potency is the fitted concentration of half-maximal effect; nearly all actives have a fitted effect of over 55% in size
* = called active by the depositor; ? = inconclusive; · = no result shown; [ ] = dose if it differs, or a comment. This is a sample that favours compounds with a hit; in the whole collection about 7.7% have one here. Unless noted, calls come from the whole dose curve; as a rule, active = well fitted curve in the direction sought with a large enough effect; inconclusive = small, poorly fitted or top-dose-only effect, or another doubt; inactive = no such curve, though single readings can be large; an effect the other way counts as inactive or inconclusive. % is set by controls: 0 for no effect and ±100 for the full control effect.

SMILES	HCMV antiviral	FMDV inh	RE007 growth inh	Giardia FBPA inh-1	Sm TGR block	Tb PYK inh	Giardia growth	Mammal cell tox	Giardia FBPA inh-2	Rabbit FBPA inh	GAPDH counter
CCOC(=O)CCc1c(C)nc(-n2[nH]c(C)c(CCO)c2=O)[nH]c1=O	-23.7	2.0%	-14.0%	14.1µM*	15.8µM*	-0.3%	4.9%[10.4 µM]	0.2%	-4.1%	4.9%	-1.0%
COc1cc2c(=O)c(C(=O)c3ccc(C)c(C)c3)cn(Cc3ccccc3)c2cc1OC	-22.7	0.0%	·	·	-8.7%	3.9%	·	·	·	·	·
O=C(O)[C@H](Cc1c[nH]c2ccccc12)N1C(=O)C2=CCCC=C2C1=O	·	·	·	3.8%	·	·	·	·	·	·	·
CCOC(=O)/C(C#N)=N/Nc1c(C)n(C)n(-c2ccccc2)c1=O	3.5	-4.5%	6.0%	15.8µM*	-7.4%	-2.3%	-4.6%[10.4 µM]	-0.6%	-0.5%	-3.8%	-2.7%
CCCS(=O)(=O)N1CC(=O)N(c2ccc(Cl)cc2C)C(C)(C(=O)NC2CCCC2)C1 (stereo not given)	0.0	0.0%	·	·	-9.2%	-1.8%[15.4 µM]	·	·	·	·	·
CCOC(=O)c1cccc(Nc2ccc3cc(S(=O)(=O)N4CCCCC4)ccc3n2)c1	-22.5	0.0%	·	·	0.4%	-2.1%	·	·	·	·	·
CCC(C)(C)C1CCC(=NNC(=S)Nc2ccccc2)CC1 (stereo not given)	-3.7	-23.1%	21.7%	-3.5%	2.4%	-12.2%	·	·	·	·	·
COC(=O)C1=C(O)/C(=C\c2cc(C)n(-c3ccc(F)cc3)c2C)N=C1C	9.2	20.8%	-10.4%	15.8µM*	28.2µM*	-3.9%	14.5%[10.4 µM]	-6.6%	-17.8%	-24.7%	-14.3%
COC(=O)C(Nc1cc(OC)ccc1OC)(c1ccccc1)C(Nc1cc(OC)ccc1OC)c1ccc(C(F)(F)F)cc1 (stereo not given)	-32.1	·	·	·	·	·	·	·	·	·	·
O=S1(=O)N[C@@H](Cc2ccccc2)COc2cccc(N3CCCC3)c21	3.3	·	·	·	·	·	·	·	·	·	·
CCOC(=O)Cc1n[nH]c(=O)c2ccccc12	-26.5	-6.0%	2.1%	0.8%	4.0%	-6.9%	·	·	·	·	·
O=C(/C=C/c1ccc(Cl)cc1)NC(=S)N1C[C@H]2C[C@H](C1)c1cccc(=O)n1C2	21.0	6.7%	-10.9%	7.08µM*	-5.4%	-9.2%	-21.9%	15.1%	3.6%	5.2%	3.6%
Cc1ccc(Nc2nc(C)nc(N)c2S(=O)(=O)c2ccccc2)cc1	-2.4	1.4%	·	·	-0.6%	3.7%	·	·	·	·	·
CCn1c(O)c(C#N)c(C)cc1=O	41.4	8.7%	-2.5%	12.6µM*	?	-0.4%	?	28.2%	?	?	?
